# Unmarked numbers belong to inactive results. No rule for the calls is given here.
# Tested on: Imidazoline I2 Central
# Assay: off-target binding and CYP450 inhibition panel, profiling panel, selectivity assay for S1P4 antagonist project, biochemical, Ricerca HitProfilingScreen (AID 489017)
# Conditions: Ricerca receptor/enzyme binding panel plus CYP450, at 10 µM, active compounds read high
compound,measurement,value
CCc1cccc(CC)c1NC(=O)c1ccc(-c2cc(Cl)ccc2Cl)o1,inhibition,8%
